Drawing on PubChem BioAssay (NCI), this text covers growth for 40 compounds.

This is part of a sample that, as a whole, favours compounds with a hit. Of some 83,000 tested, about 20% had one in any assay.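 Single-dose data. Exposure time 48 hours. Values below 10 considered active.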 Unmarked numbers belong to inactive results. The source made the active and inactive calls.

The test deals with HL-60(TB) leukemia. In words: NCI-60 one-dose screen, 48 h (100 = growth as untreated, 0 = no growth, -100 = all killed). Conditions: 10 µM unless noted.
For the compound `CN1CCN(c2ccc(Nc3nc(NCCCNS(=O)(=O)c4ccc(F)cc4)c4sccc4n3)cc2)CC1`, the growth was 28.8%.
For the compound `CC(C)c1ccc(NCc2cn(-c3ccc(C(=O)O)cc3)nc2-c2cc(C(F)(F)F)cc(C(F)(F)F)c2)cc1`, the growth was 83.1%.
Next, `O=C(COc1ccc(/C=C2\C(=O)Nc3ccc(Cl)cc32)cc1)Nc1ccc(Cl)cc1`: 57.6%; `CC(=O)N(C)C1CCc2c(sc(NC(=O)c3ccc(C(C)(C)C)cc3)c2C(N)=O)C1` (stereo not given): 40.4%; `Brc1cc(-c2cc(-c3ccc4c(c3)OCCO4)[nH]n2)cs1`: 24%.
As for `Cc1ccc2c(c1)Oc1nc(N)c(C#N)c(N)c1C2Sc1ccc(F)cc1` (stereo not given), the growth is -51.7% (active).
The same measure for `COc1cc(/C=N/n2cnc3oc(-c4ccccc4)cc3c2=N)cc(CN2CCCCC2)c1O`: -17.1% (active); for `CCCC(=O)NC(c1cccnc1)c1cc(C(C)=O)c2cccnc2c1O` (stereo not given): 24.9%; for `Cc1cc(C(NC(=O)CCCCCNc2cccc3c2C(=O)N(C2CCC(=O)NC2=O)C3=O)c2ccc3c(c2)OC(F)(F)O3)c(O)c2ncccc12` (stereo not given): 19.7%.
The same measure for `CN1CCN(Cc2ccc(NC(=O)c3cncc(C#Cc4cnc(N)nc4)c3)cc2C(F)(F)F)CC1`: 19.4%.
Next, `O=C(/C=C1\C=CN(CCCCO)c2ccccc21)n1ccc2ccccc21`: 114%.
Regarding `O=C(CNc1nc(-c2cccc([N+](=O)[O-])c2)cs1)Nc1cccc(Cl)c1`, the growth is 105%.
The same measure for `CNC(=O)c1cc(N2CCc3cc(NC(=O)Nc4ccc(N5CCN(C)CC5)c(C(F)(F)F)c4)ccc32)ccn1`: 79%; for `COc1ccc(-c2nc(SCC(C)C)nc(N/N=C\c3cccc([N+](=O)[O-])c3)c2C#N)cc1`: 85.1%; for `Cc1csc(/N=C(N)/N=C(\N)c2cccnc2)n1`: 65.9%.
The same measure for `O=C(/C=C/c1ccc(F)cc1)Nc1cccc2cccnc12`: 93.7%; for `COc1ccc2c(c1)c(-c1nnc(N)nc1-c1c[nH]c3ccc(F)cc13)cn2C`: -0.122% (active).
With `Nc1nc(-c2cccc([N+](=O)[O-])c2)c(N=Nc2cccc(Cl)c2)s1`, the growth was 56.4%.
Next, `O=C(C[n+]1ccnc2ccccc21)c1ccc(O)c(O)c1`: -24.7% (active).
The same measure for `C#CCNC1CCC(c2csc(C#C)n2)=C1C` (stereo not given): 90.6%.
As to `NC1CC2(CCN(c3cnc(C(=O)Nc4cc(F)cc5cccnc45)cn3)CC2)C1`, the growth was 50.6%.
On to `COc1ccc(-c2nc3cc(Cl)c(Cl)cc3n2CC(=O)N=Nc2c(O)[nH]c3ccc(Cl)cc23)cc1`, for which the growth is 59.7%.
`Cc1ccccc1NC1CC(=O)N(c2ccc(Cl)cc2Cl)C1=O` (stereo not given): the growth was 102%.
In the case of `C=CCn1c(SCC(=O)Nc2cccc(C(=O)/C=C/c3ccc(Cl)cc3)c2)nc2ccccc2c1=O`, the growth is 103%.
The same measure for `C/C(=C(/C)C1CC1CCN(C(=O)c1ccc([N+](=O)[O-])cc1)S(=O)(=O)c1ccc(C)cc1)C1CCCCC1` (stereo not given): 96.5%; for `Cc1ccc2c(n1)C(=O)C(Cl)=C(Nc1cccc(C(C)C)c1)C2=O`: 10.3%; for `C=CCSc1ccc2c(c1)C(N1CCNCC1)=Nc1ccccc1O2`: 25.6% [8.25 µM].
Next, `CC1(C)CC[C@]23CC[C@]4(C)[C@H](CC[C@@H]5[C@@]6(C)CCCN(CO)C(C)(C)[C@@H]6CC[C@]54C)[C@H]2[C@H]1OC3`: 36.6%.
The same measure for `COc1ccc(COc2ccc(/C=C3\C(=O)Nc4ccccc43)cc2OC)cc1`: 115%.
As for `O=C1/C(=C/C=C/c2ccco2)SC(=S)N1C1CCCCC1`, the growth is 69.4%.
The same measure for `C/C(=N\NC(=O)Nc1ccccc1)c1nnn(-c2ccc([N+](=O)[O-])cc2)c1C`: 98.9%; for `CN(C)CCNC(=O)c1ccc(-c2nc3ccc4[nH]ncc4c3c3c2CCC3)cc1`: -18.8% (active).
Take `CCC1=Cc2cc(OC)ccc2OC12C=Cc1cc(OC)ccc1O2` (stereo not given): the growth is -1.93% (active).
Next, `O=C1c2c(c3c4cc(Br)ccc4[nH]c3c3ccc4ccccc4c23)C(=O)N1CCO`: 96.7%; `O=C1Nc2ccc(Cl)cc2/C1=C/c1ccc(OCC(=O)c2ccc(Br)cc2)cc1`: 110%.
For the compound `Cc1c(Cl)cccc1S(=O)(=O)Nc1ccc2c(c1)C(=O)N(C1CCC(=O)NC1=O)C2=O` (stereo not given), the growth was -7.01% (active).
The same measure for `COC(=O)[C@@H](Cc1c[nH]c2ccccc12)NC(=O)CCCCOc1cc(O)c2c(=O)cc(-c3ccccc3)oc2c1`: 84.1%; for `NNc1nnc2nc(Nc3ccccc3)nc(Nc3ccc(S(N)(=O)=O)cc3)n12`: 108%; for `C/C(=N\NC(N)=O)c1c(O)sc(=O)[nH]c1=O`: 96.2%.
The same measure for `O=C1/C(=C/c2cc(F)cc(F)c2)Cc2cc3c(cc21)OCO3`: 3.69% (active).
